Laboratory results taken from paper PMC5540273 (PLoS ONE, 2017).

How the values were obtained:
Conditions in all cases: concentration: 1 μM, replicates: in singlicate; n = 1
[1] = tested on: WNK4
[2] = tested on: T1, YANK1
T1 construct: gene STK32A

[3] = tested on: T2, YANK2
T2 construct: gene STK32B

[4] = tested on: T3, YANK3
T3 construct: gene STK32C

[5] = tested on: T4, YES
T4 construct: gene YES1

[6] = tested on: T5, YSK1
T5 construct: gene STK25

[7] = tested on: T6, YSK4
T6 construct: gene MAP3K19

[8] = tested on: ZAK
[9] = tested on: ZAP70
[10] = tested on: T7, p38-alpha
T7 construct: gene MAPK14
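Also: KINOMEscan kinase panel screen.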

Row | SMILES | %Inh [1] | %Inh [2] | %Inh [3] | %Inh [4] | %Inh [5] | %Inh [6] | %Inh [7] | %Inh [8] | %Inh [9] | %Inh [10]
1 | OCCOCCn1ccc2ncnc(Nc3ccc(Oc4cccc(Cl)c4)c(Cl)c3)c21 | 0% | 0% | 0% | 0% | 0% | 0% | 0% | 0% | 0% | 0%
2 | Cl.Cl.c1ccc(-c2cc3ccncc3cc2OC2CCNCC2)cc1 [GSK1122999] | 28% | 20% | 0% | 0% | 15% | 8% | 64% | 0% | 0% | 4%
3 | COC(=O)c1c(-c2ccccc2)c2cc(Cl)ccc2c(=O)n1Cc1ccc(S(C)(=O)=O)cc1 | 27% | 0% | 15% | 0% | 0% | 0% | 2% | 5% | 0% | 17%
4 | CCn1c(-c2ccncc2)nc2cnccc21 [SB-735216] | 22% | 0% | 4% | 7% | 16% | 0% | 74% | 23% | 0% | 0%
5 | Cn1ccc2ncnc(Nc3ccc(Oc4cccc(Cl)c4)c(Cl)c3)c21 | 34% | 0% | 14% | 17% | 0% | 0% | 11% | 30% | 0% | 17%
